Screen size: about 350,000 compounds; about 1,300 (0.37%) were called active. For the sample, actives were picked, then their nearest neighbours and some compounds at random. Values without a mark were called inactive.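 How the source made its calls: active means mean added fluorescence quench of at least 8% versus neutral control, with both replicates also reaching 8%; inconclusive means only one of the mean or replicate conditions met; inactive means mean below 8% and not both replicates reaching 8%.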

A short description of this assay: F508del CFTR correction, initial screen, CFBE line, single point (AID 720511).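 Further: cells transiently co-express mutant CFTR-F508del with the halide-sensitive YFP; corrector assay measuring rescue of mutant channel to the surface after 24 h compound exposure.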 The note with it: CFBE cells, YFP halide quenching, at 7.58 µM, active compounds read high.
With `C[C@]12CCC3C(CC[C@H]4[C@H](O)[C@H](O)CC[C@]34C)C1CCC2=O` (stereo not given in full), the activity (quench increase) is 11.1% (active).

For the molecule `C[C@]12CCC3C(CC[C@H]4[C@H](O)[C@H](O)CC[C@]34C)C1CC[C@@H]2O` (stereo not given in full), the activity (quench increase) is 0.916%.

As for `C[C@]12CCC3C(CC[C@H]4C[C@@H](O)CC[C@]34C)C1C[C@@H](O)[C@H]2O` (stereo not given in full), the activity (quench increase) is 1.25%.

Take `COC(=O)C1=C(c2ccc(OCc3ccccc3)cc2)C[C@@H]2CC[C@H]1N2C(=O)NCc1ccc(Cl)cc1`: the activity (quench increase) was 4.11%.

In the case of `C/C=C/c1ccc(C2[C@@H]3CN(Cc4cncnc4)C[C@H]2N3)cc1` (stereo not given in full), the activity (quench increase) was 2.42% [% fluorescence drop versus neutral controls, stimulated with forskolin plus potentiator P3].
